The source of these data is PubChem BioAssay (NCI).

Structures are written as SMILES. This is part of a sample that, as a whole, favours compounds with a hit. Of some 83,000 tested, about 20% had one in any assay.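 Cells were grown in 96-well plates and exposed to the test compound at a single concentration for 48 hours; results are reported as percent growth, with values below 10 considered active.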 A number with no mark means an inactive call. Calls of active or inactive are those of the source.

Some test systems named below: NCI-H23 lung; NCI-H322M lung; HOP-62 NSCLC; HOP-92 NSCLC; NCI-H522 lung; A549/ATCC NSCLC; 786-0 renal; COLO 205 colon; DU-145 prostate; K-562 leukemia; MALME-3M melanoma; MDA-MB-231 breast; RXF 393 renal; SF-268 CNS; SF-295 CNS; SF-539 CNS; UACC-257 melanoma; M14 melanoma; NCI-H460 lung.
What all share (assay): NCI-60 one-dose screen, 48 h (100 = growth as untreated, 0 = no growth, -100 = all killed)
Holding throughout (conditions): 10 µM unless noted

As to `C=C1C(=O)O[C@H]2[C@H]1CC/C(CNC(=O)Cc1c[nH]c3ccccc13)=C\CC[C@@]1(C)O[C@@H]21`, the growth is 30% with NCI-H23 lung; 82.2% with NCI-H322M lung; 53.8% in the assay with HOP-62 NSCLC; 45.1% in the assay with HOP-92 NSCLC; -79.4% (active) in the assay on NCI-H522 lung; 62% in the assay on A549/ATCC NSCLC. In addition, the growth in the assay on 786-0 renal is -36.4% (active); with COLO 205 colon, -74.9% (active); with DU-145 prostate it was 26.5%; with K-562 leukemia, -12.2% (active); in the assay with MALME-3M melanoma, 14.2%; in the assay with MDA-MB-231 breast, 16.1%. Moreover, the growth with RXF 393 renal was -72.3% (active); in the assay with SF-268 CNS it was 51.2%; with SF-295 CNS, 69.9%; in the assay on SF-539 CNS, -27.1% (active); with UACC-257 melanoma it was 5.96% (active); in the assay on M14 melanoma, 3.28% (active).

Take `Nc1nc(C(=O)N/N=C/c2ccc(F)cc2)nn1-c1ccc(S(N)(=O)=O)cc1`: the growth is 101% in the assay with NCI-H23 lung; 91.1% with NCI-H322M lung; 98.8% with HOP-62 NSCLC; 106% with NCI-H460 lung; 98.9% in the assay with HOP-92 NSCLC; 88.8% in the assay with NCI-H522 lung. Further, the growth with A549/ATCC NSCLC was 95%; in the assay on 786-0 renal, 97.2%; with COLO 205 colon it was 112%; with DU-145 prostate, 104%; in the assay with K-562 leukemia, 103%; in the assay on MALME-3M melanoma it was 89.2%. Also, the growth in the assay on MDA-MB-231 breast is 96.4%; in the assay with RXF 393 renal, 95.5%; with SF-268 CNS, 95.7%; with SF-295 CNS, 102%; in the assay on SF-539 CNS, 98.9%; with UACC-257 melanoma, 103%. Also, the growth with M14 melanoma was 99.5%.

With `CN(C)Cc1cc(C(C)(C)C)cc(Br)c1O`, the growth with NCI-H23 lung was 107%; with NCI-H322M lung it was 118%; in the assay with HOP-62 NSCLC it was 110%; in the assay with HOP-92 NSCLC, 87.5%; in the assay on NCI-H522 lung, 103%; in the assay with A549/ATCC NSCLC, 109%. In addition, the growth in the assay on 786-0 renal was 101%; with COLO 205 colon it was 102%; in the assay on DU-145 prostate, 109%; in the assay on K-562 leukemia it was 106%; with MALME-3M melanoma it was 122%; in the assay on MDA-MB-231 breast, 113%. In addition, the growth was 93.9% with RXF 393 renal; 104% with SF-268 CNS; 97.3% in the assay with SF-295 CNS; 88.6% with SF-539 CNS; 119% in the assay with UACC-257 melanoma; 101% in the assay with M14 melanoma.

`C#CCOc1ccc2nc(CCl)c(Cl)c(Nc3cccc(C(F)(F)F)c3)c2c1`: the growth in the assay with NCI-H23 lung was 87.8%; with NCI-H322M lung, 98.1%; with HOP-62 NSCLC, 93%; with NCI-H460 lung it was 105%; in the assay on HOP-92 NSCLC, 94.6%; in the assay on NCI-H522 lung it was 36.4%. In addition, the growth with A549/ATCC NSCLC was 94.7%; in the assay with 786-0 renal, 76%; in the assay with COLO 205 colon it was 80%; in the assay on DU-145 prostate it was 72%; with K-562 leukemia, 38.8%; in the assay with MALME-3M melanoma, 59.5%. In addition, the growth with MDA-MB-231 breast was 55%; with RXF 393 renal it was 84.1%; in the assay with SF-268 CNS, 85.3%; in the assay on SF-295 CNS, 88%; in the assay on SF-539 CNS, 104%; in the assay with UACC-257 melanoma, 93.7%.

On to `C=C1SC(=Nc2ccccc2Cl)N(C(=O)c2sc3ccccc3c2Cl)C1(C)C`, for which the growth in the assay with NCI-H23 lung was 36.7%; in the assay with NCI-H322M lung, 65.9%; in the assay with HOP-62 NSCLC it was 54.8%; in the assay on HOP-92 NSCLC, 53.6%; with NCI-H522 lung, 91.6%; with A549/ATCC NSCLC, 43.7%. Moreover, the growth with 786-0 renal is 77.8%; in the assay with COLO 205 colon, -43.8% (active); in the assay on DU-145 prostate, 94%; in the assay on K-562 leukemia, 20.3%; in the assay on MALME-3M melanoma, 79.6%; in the assay with MDA-MB-231 breast, 50.5%. Moreover, the growth is 93.8% in the assay on RXF 393 renal; 85.2% with SF-268 CNS; 27% with SF-295 CNS; 54.3% in the assay on SF-539 CNS; 98.4% in the assay with UACC-257 melanoma; 86.6% with M14 melanoma.

For `C[C@@H]1NC(=O)[C@H](Cc2ccccc2)N(Cc2cccnc2)C1=O`, the growth in the assay with NCI-H23 lung was 101%; with NCI-H322M lung, 109%; in the assay with HOP-62 NSCLC, 94.8%; in the assay with NCI-H460 lung, 102%; in the assay on HOP-92 NSCLC it was 84.7%; with A549/ATCC NSCLC it was 94.6%. Moreover, the growth in the assay with 786-0 renal was 90.3%; in the assay with COLO 205 colon, 105%; with DU-145 prostate, 108%; in the assay with K-562 leukemia it was 89%; in the assay with MALME-3M melanoma, 101%; in the assay with MDA-MB-231 breast, 97.3%. Besides, the growth with RXF 393 renal was 108%; in the assay on SF-268 CNS, 104%; in the assay with SF-295 CNS it was 97%; with SF-539 CNS, 101%; in the assay on UACC-257 melanoma, 91.7%; in the assay on M14 melanoma, 93.8%.

As to `COCCn1cc(-c2nc(-c3cn(CCOC)c4ncccc34)cs2)c2cc(F)ccc21`, the growth in the assay with NCI-H23 lung was 53.5%; in the assay on NCI-H322M lung, 46.9%; in the assay with HOP-62 NSCLC it was 74.4%; with HOP-92 NSCLC it was 56.9%; in the assay on NCI-H522 lung it was 33.3%; in the assay with A549/ATCC NSCLC, 53.7%. Besides, the growth in the assay with 786-0 renal was 76.6%; in the assay on COLO 205 colon it was 35.5%; with DU-145 prostate, 86.1%; in the assay with K-562 leukemia, 63.7%; with MALME-3M melanoma it was 95.3%; in the assay on MDA-MB-231 breast, 44.9%. For the same molecule, the growth was 86.5% in the assay with RXF 393 renal; 91.6% in the assay with SF-268 CNS; 74.7% with SF-295 CNS; 76.1% in the assay with SF-539 CNS; 69.5% in the assay on UACC-257 melanoma; 66.6% in the assay with M14 melanoma.

With `COc1ccc(C2[C@@H](Cl)C(=O)N2c2cc(OC)c(OC)c(OC)c2)cc1Cl` (stereo partly drawn), the growth with NCI-H23 lung was 34.9%; in the assay with NCI-H322M lung, 40%; in the assay on HOP-62 NSCLC it was 21%; with NCI-H460 lung it was 5.19% (active); with HOP-92 NSCLC, 33.6%; in the assay with NCI-H522 lung, -28.7% (active). In addition, the growth with A549/ATCC NSCLC was 14.8%; with 786-0 renal, 5.5% (active); with COLO 205 colon, -50.2% (active); in the assay with DU-145 prostate, 6.13% (active); with K-562 leukemia it was 5.8% (active); in the assay on MALME-3M melanoma, 69.1%. The growth in the assay on MDA-MB-231 breast is 33.5%; with RXF 393 renal, -2.33% (active); with SF-268 CNS, 26.1%; with SF-295 CNS, 8.96% (active); in the assay on SF-539 CNS, 9.09% (active); in the assay with UACC-257 melanoma, 31.5%. In addition, the growth with M14 melanoma was -4.46% (active).

For `COc1ccc2c(c1)CC[C@@H]1[C@@H]2CC[C@]2(C)C3C(=CC(COC(C)=O)C4C(=O)N(c5ccc(Cl)cc5)C(=O)C43)C[C@@H]12` (stereo partly drawn), the growth with NCI-H23 lung is 91.8%; in the assay on NCI-H322M lung, 107%; in the assay on HOP-62 NSCLC, 98.4%; in the assay on HOP-92 NSCLC, 90.7%; in the assay with NCI-H522 lung, 89.9%; in the assay on A549/ATCC NSCLC it was 110%. Further, the growth in the assay on 786-0 renal is 111%; in the assay with COLO 205 colon it was 118%; in the assay on DU-145 prostate it was 106%; in the assay with K-562 leukemia, 52.4%; with MALME-3M melanoma, 101%; in the assay on MDA-MB-231 breast, 103%. Besides, the growth with RXF 393 renal was 110%; in the assay on SF-268 CNS it was 91.7%; with SF-295 CNS, 105%; in the assay with SF-539 CNS, 114%; in the assay on UACC-257 melanoma, 109%.
